Measurements reported in PubChem BioAssay.
Active and inactive are the calls of the source.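 The calls were made as follows: active = RAM network inhibition above 8.4% in each of two replicates, 3 SD over the compound average; inconclusive = above 8.4% inhibition in only one replicate; inactive = 8.4% inhibition or less in each replicate.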

Experiment: RAM signaling pathway blockade in yeast – S. cerevisiae, Pdr1DBD-CYC8 efflux-inhibited sensitized strain, primary screen (AID 1298);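 also: 0% = DMSO untreated cells without growth and 100% = 10 µM 1-NA-PP1 full growth; higher means more yeast growth rescued from 5-FOA killing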
Conditions: S. cerevisiae cbk1-as DSE1-URA3 strain, 5-FOA growth OD615, 2 d; at 50 µM; hits give high values
In the case of `Cn1cc(SCC(=O)NCC2CCCO2)c2ccccc21` (stereo not given), the RAM network inhibition was 0.31% (inactive).
With `Cc1nnc(Sc2nc3c(c(=O)[nH]c(=O)n3C)n2Cc2ccccc2)s1` the RAM network inhibition was 0.73% (inactive).
With `O=C1CCCCCN1Cc1nnc(SCc2nc3ccccc3s2)n1-c1ccccn1` the RAM network inhibition was 2.7% (inactive).
In the case of `CCCCC(CC)C(=O)NCCCN1CCN(CCCNC(=O)C(CC)CCCC)CC1` (stereo not given), the RAM network inhibition was 2.42% (inactive).
With `c1csc(Cc2nc(-c3ccc(-n4cccc4)cc3)no2)c1` the RAM network inhibition was 1.65% (inactive).
For `COCCNC(=O)c1cc(-c2ccc(Cl)c(Cl)c2)on1`, the RAM network inhibition was 5.68% (inactive).
With `COc1ccc(-c2nn(-c3ccccc3)cc2C(=O)O)cc1` the RAM network inhibition was 11.1% (inactive).
For `Cc1cc(NC(=O)Nc2cccc3ccccc23)no1`, the RAM network inhibition was 5.09% (inactive).
With `O=C(c1ccc2snnc2c1)N1CCCC1` the RAM network inhibition was 4.99% (inactive).
For `COc1ccccc1NC(=O)c1cccc(S(=O)(=O)N2CCOCC2)c1`, the RAM network inhibition was 0.68% (inactive).
With `COc1ccc(-n2c(Cn3c(=O)sc4ccccc43)nnc2SCC(=O)N2CCOCC2)cc1` the RAM network inhibition was 1.66% (inactive).
For `O=C(c1cc(-c2cccc(O)c2)on1)N1CCCCC1`, the RAM network inhibition was 4.74% (inactive).
For `Cc1ccc(S(=O)(=O)N(C)Cc2nc(-c3ccc(Br)cc3)no2)cc1`, the RAM network inhibition was 3.02% (inactive).
With `O=C(NCc1ccccc1)c1ccc2c(c1)OCCO2` the RAM network inhibition was 0.51% (inactive).
In the case of `CCOC(=O)CSc1nnc(Cn2c(=O)sc3ccccc32)n1-c1ccccc1C`, the RAM network inhibition was 2.24% (inactive).
For `CCOC(=O)c1sc2nc(NC(=O)C3CC3)sc2c1C`, the RAM network inhibition was 3.96% (inactive).
In the case of `O=C(CCCOc1ccccc1)Nc1cccc(C(=O)O)c1`, the RAM network inhibition was 2.71% (inactive).
With `CN(C)CCNC(=O)c1ccc(CS(=O)(=O)c2c(Cl)cccc2Cl)o1` the RAM network inhibition was -1.13% (inactive).
In the case of `CCOC(=O)CC1C(=O)NCCN1Cc1cccc(C(F)(F)F)c1` (stereo not given), the RAM network inhibition was -0.14% (inactive).
For `CC(=O)c1cccc(NC(=O)c2cc3ccccn3n2)c1`, the RAM network inhibition was -0.31% (inactive).
For `Cc1ccc2c(c1)NCC(C(=O)NCc1ccccc1)O2` (stereo not given), the RAM network inhibition was 0.25% (inactive).
For `CCOC(=O)NCc1ccc(CNC(=O)OCC)cc1`, the RAM network inhibition was 0.57% (inactive).
With `CC1=C(C#N)C(c2cccnc2)C2=C(CC(C)(C)CC2=O)N1` (stereo not given) the RAM network inhibition was 3.92% (inactive).
In the case of `CCN1CCN(CCCNC(=O)Cn2cc3c(n2)CCCC3)CC1`, the RAM network inhibition was 0.76% (inactive).
For `CC12CN3CC(C)(CN(C1)C3c1ccc3ccccc3c1O)C2=O` (stereo not given), the RAM network inhibition was -0.68% (inactive).
For `CCOC(=O)NC(C(F)(F)F)(C(F)(F)F)P(=O)(c1ccccc1)c1ccccc1`, the RAM network inhibition was 4.13% (inactive).
In the case of `O=C(Cn1cc2c(n1)CCCCC2)NCCN1CCOCC1`, the RAM network inhibition was 2.18% (inactive).
With `O=C(COC(=O)c1ccc(S(=O)(=O)NCc2ccco2)cc1)Nc1ccccc1OC(F)F` the RAM network inhibition was 7.18% (inactive).
For `COc1ccc(-c2nnc(SCC(=O)NC(C)c3ccccc3)o2)cc1OC` (stereo not given), the RAM network inhibition was 1.77% (inactive).
In the case of `C=CCSc1nc2ccccc2c(=O)[nH]1`, the RAM network inhibition was 0.79% (inactive).
With `COCc1cc(C)nc2sc3c(=O)n(Cc4ccco4)nnc3c12` the RAM network inhibition was 4.8% (inactive).
In the case of `Cc1ccc(S(=O)(=O)N(C)CCCC(=O)N2CCOCC2)cc1`, the RAM network inhibition was 3.03% (inactive).
In the case of `COc1cccc(-n2nnc3c(=O)n(C/C=C/c4ccccc4)cnc32)c1`, the RAM network inhibition was 2.07% (inactive).
With `CCOc1cc(C(=O)Nc2nnc(C)s2)cc(OCC)c1OCC` the RAM network inhibition was 0.63% (inactive).
For `CCC(C)NC(=O)C1CCN(C(=O)c2ccccc2)CC1` (stereo not given), the RAM network inhibition was 1.87% (inactive).
In the case of `CC(C)c1nnc(NC(=O)c2ccc(S(=O)(=O)N3CCOCC3)cc2)s1`, the RAM network inhibition was 6.74% (inactive).
For `CCOC(=O)c1ccccc1N1C(=O)CSC1=S`, the RAM network inhibition was 0.73% (inactive).
With `COC(=O)C1=C(C)NC(=O)CC1c1cc2c(cc1Br)OCO2` (stereo not given) the RAM network inhibition was 5.87% (inactive).
In the case of `Cc1ccc(C)c(N2CCN(C(=O)CCc3nc4ccccc4[nH]3)CC2)c1`, the RAM network inhibition was -0.77% (inactive).
In the case of `CCN1CCN(CC(=O)Nc2ccc3c(c2)OCO3)C(=O)C1=O`, the RAM network inhibition was 6.72% (inactive).
